Measured values from PubChem BioAssay (NCATS).
Several values for one entry are separate records, joined by “and”; a condition that tells them apart may be missing. Equal entries are not always repeated. Results filed as inconclusive are left out. Where a call stands in place of a potency, no number is given. A number with no mark means an inactive call. Activity calls are given as the source filed them. Calls come from the whole dose curve; as a rule, active = well fitted inhibition curve with a large enough effect; inconclusive = small, poorly fitted or top-dose-only effect; inactive = flat fitted curve, though single readings scatter.

Columns and labels:
PC26 = test: qHTS profiling for inhibitors of Plasmodium falciparum proliferation (AID 504749); note: potency is the fitted concentration of half-maximal effect; details: P. falciparum in erythrocytes, SYBR Green DNA, 72 h; series mostly up to 28.7 µM
Summary of the method: (§1)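 Each compound contacts P. falciparum-infected red blood cells for 72 h at 37 C; lysis buffer (Tris, EDTA, saponin, Triton X, SYBR Green I) is added and fluorescence measured next morning; values normalized to controls.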

PC49 = test: as above; details: P. falciparum in erythrocytes, SYBR Green DNA, 72 h; series mostly up to 28.7 µM
Summary of the method: as §1

SC27B = test: as above; details: P. falciparum in erythrocytes, SYBR Green DNA, 72 h; series mostly up to 28.7 µM
Summary of the method: as §1

TAB109 = test: as above; details: P. falciparum in erythrocytes, SYBR Green DNA, 72 h; series mostly up to 28.7 µM
Summary of the method: as §1

TAB113 = test: as above; details: P. falciparum in erythrocytes, SYBR Green DNA, 72 h; series mostly up to 28.7 µM
Summary of the method: as §1

TAB165 = test: as above; details: P. falciparum in erythrocytes, SYBR Green DNA, 72 h; series mostly up to 28.7 µM
Summary of the method: as §1

W2 = test: as above; details: P. falciparum in erythrocytes, SYBR Green DNA, 72 h; series mostly up to 28.7 µM
Summary of the method: as §1

CRL-7250 = normal cell line; test: Cytotoxic Profiling of Annotated Libraries Using Quantitative High-Throughput Screening (AID 1296008); details: Five cell lines viability, CellTiter-Glo ATP luminescence, 48-72 h; active compounds read low
Summary of the method: (§2)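 Cells exposed to compounds for 48 or 72 hr at 37 degrees Celsius. Viability read as ATP-coupled luminescence with CellTiter-Glo after 10 min at room temperature.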

HaCat [1] = test: as above; details: Five cell lines viability, CellTiter-Glo ATP luminescence, 48-72 h; active compounds read low
Summary of the method: as §2

KB-3-1 = test: as above; details: Five cell lines viability, CellTiter-Glo ATP luminescence, 48-72 h; max response: active compounds read low
Summary of the method: as §2

HACAT [2] = test: qHTS assay to identify novel small-molecules to repurpose for Merkel cell carcinoma treatment (AID 1296009); details: MCC and control cell lines, CellTiter-Glo viability, 72 h; at 44.8 µM (top of the series)
Summary of the method: (§3)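 Dose-response viability screen; 72 hr exposure at 37 degree celsius; CellTiter-Glo added, 10 min room temperature, luminescence read; RLUs scaled between no-cell and DMSO wells.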

MCC-13 = test: as above; details: MCC and control cell lines, CellTiter-Glo viability, 72 h; series mostly up to 46 µM
Summary of the method: as §3

MCC-26 = test: as above; details: MCC and control cell lines, CellTiter-Glo viability, 72 h; series mostly up to 46 µM
Summary of the method: as §3

MKL-1 = test: as above; details: MCC and control cell lines, CellTiter-Glo viability, 72 h; series mostly up to 46 µM
Summary of the method: as §3

MKL-2 = test: as above; details: MCC and control cell lines, CellTiter-Glo viability, 72 h; series mostly up to 46 µM
Summary of the method: as §3

UISO = test: as above; details: MCC and control cell lines, CellTiter-Glo viability, 72 h; series mostly up to 46 µM
Summary of the method: as §3

HEK293 = test: Cytotoxic Profiling of Annotated Libraries Using Quantitative High-Throughput Screening (AID 1296008); details: Five cell lines viability, CellTiter-Glo ATP luminescence, 48-72 h; max response: active compounds read low
Summary of the method: as §2

NIH3T3 [3] = test: as above; details: Five cell lines viability, CellTiter-Glo ATP luminescence, 48-72 h; max response: active compounds read low
Summary of the method: as §2

NIH3T3 [4] = test: qHTS assay to identify novel small-molecules to repurpose for Merkel cell carcinoma treatment (AID 1296009); details: MCC and control cell lines, CellTiter-Glo viability, 72 h; at 44.8 µM (top of the series)
Summary of the method: as §3
Note: nearly all actives have a fitted effect of over 60% in size.

Structure (SMILES): CC(=O)Oc1cccc2c1C(=O)c1c(OC(C)=O)cc(C(=O)O)cc1C2=O
- Potency (PC26): inactive
- Potency (PC49): inactive
- Potency (SC27B): inactive
- Potency (TAB109): inactive
- Potency (TAB113): inactive
- Potency (TAB165): inactive
- Potency (W2): inactive
- max response (CRL-7250): -18.7%
- outcome (HaCat [1]): inactive
- max response (KB-3-1): -2.72%
- outcome (HACAT [2]): inactive
- outcome (MCC-13): inactive
- outcome (MCC-26): inactive
- outcome (MKL-1): inactive
- outcome (MKL-2): inactive
- outcome (UISO): inactive

Structure (SMILES): Nc1ccc(N=Nc2ccccc2)c(N)n1
- Potency (PC26): inactive
- Potency (PC49): inactive
- Potency (SC27B): inactive
- Potency (TAB113): inactive
- Potency (TAB165): inactive
- Potency (W2): inactive
- outcome (CRL-7250): inactive
- max response (HEK293): 4.3%
- max response (HaCat [1]): 0.77%
- max response (KB-3-1): 1.52%
- max response (NIH3T3 [3]): -0.826%
- outcome (MCC-13): inactive
- outcome (MCC-26): inactive
- outcome (MKL-1): inactive
- outcome (MKL-2): inactive
- outcome (UISO): inactive

Structure (SMILES): O=C(O)Cc1cc(I)c(Oc2ccc(O)c(I)c2)c(I)c1
- Potency (PC26): inactive
- Potency (PC49): inactive
- Potency (SC27B): inactive
- Potency (TAB109): inactive
- Potency (TAB113): inactive
- Potency (TAB165): inactive
- Potency (W2): inactive
- outcome (CRL-7250): inactive
- outcome (HaCat [1]): inactive
- max response (KB-3-1): 1.68% and -7.08%
- outcome (NIH3T3 [3]): inactive
- outcome (HACAT [2]): inactive
- outcome (NIH3T3 [4]): inactive

Structure (SMILES): CNCC(=O)N[C@@H](CCCN=C(N)N)C(=O)N[C@H](C(=O)N[C@@H](Cc1ccc(O)cc1)C(=O)N[C@H](C(=O)N[C@@H](Cc1cnc[nH]1)C(=O)N1CCC[C@H]1C(=O)N[C@@H](C)C(=O)O)C(C)C)C(C)C
- max response (KB-3-1): 1.41%

Structure (SMILES): OCCN1CCN(CC/C=C2/c3ccccc3Sc3ccc(Cl)cc32)CC1
- max response (KB-3-1): 6.68%

Structure (SMILES): O=C(Cc1cccs1)N[C@@H]1C(=O)N2C(C(=O)[O-])=C(C[n+]3ccccc3)CS[C@H]12
- max response (KB-3-1): 6.88%

Structure (SMILES): Oc1ccc(/C=C/c2cc(O)cc(O)c2)cc1
- max response (CRL-7250): -2.32%
- max response (HEK293): -3.47%
- max response (KB-3-1): 36.2%
- outcome (MCC-13): inactive
- outcome (MCC-26): inactive
- outcome (MKL-1): inactive
- outcome (UISO): inactive

Structure (SMILES): Cc1c(O)c(=O)ccn1C
- max response (KB-3-1): 5.64%

Structure (SMILES): C/C(=C\C(=O)OCCCCCCCCC(=O)O)C[C@@H]1OC[C@H](C[C@@H]2O[C@H]2[C@@H](C)[C@H](C)O)[C@@H](O)[C@H]1O
- Potency (TAB109): 141 nM (active)
- Potency (W2): 190 nM (active)
- max response (CRL-7250): 4.39%
- max response (HEK293): -15.8%
- max response (HaCat [1]): -2.01%
- max response (KB-3-1): -2.38%
- max response (NIH3T3 [3]): -3.66%

Structure (SMILES): CC(=O)[C@@]1(O)CC[C@H]2[C@@H]3C=C(Cl)C4=CC(=O)[C@@H]5C[C@@H]5[C@]4(C)[C@H]3CC[C@@]21C
- max response (KB-3-1): 1.37%
